Screens from PubChem.
NPC1 promoter act: activators of NPC1 promoter. Huh7 NPC1 promoter luciferase reporter, 24 h. Potency, µM (top dose mostly 9.22 µM), usual class: activators. hit rate 2.4% among 320,000; further: nearly all actives have a fitted effect of over 60% in size
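Huh7 reporter cells (NPC1 promoter driving luciferase) are dosed with compound for 24 h at 37 °C, 5% CO2; luciferase detection reagent is then added and luminescence measured after 10 min at ambient temperature.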
Luc counter: Kinase-Glo luciferase inhibition (counter-screen). Q27757. Kinase-Glo luciferase, ATP luminescence, 8 min. Potency, µM (series often up to 38.3 µM), most hits filed as inhibitors. hit rate 0.28% among 200,000. AID 1379; further: nearly all actives have a fitted effect of over 60% in size
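Luminescence was the read-out, taken after 8-minute incubation at ambient temperature. Luciferase turned over luciferin with 10 uM ATP in imidazole pH 7.2 buffer containing KCl, MgCl2, Tween 20 and BSA.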
Rab9 promoter act: Rab9 promoter activation; Huh7 Rab9 promoter-luciferase reporter, luminescence, 24 h; Potency, µM (titrated, usually from 9.22 µM), usual class: activators; hit rate 2.8% among 320,000; further: nearly all actives have a fitted effect of over 60% in size
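Huh7 reporter line, Rab9 promoter upstream of luciferase. Compound exposure 24 h at 37 °C in reduced-serum medium with 10% FBS. Read-out: luminescence.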
FLuc counter: inhibits or activates purified firefly luciferase, miR-21 counter-screen | P08659 | purified FLuc, Km substrates, luminescence inhibition | Potency, µM (highest dose often 57.5 µM), most hits filed as inhibitors | hit rate 6.9% among 360,000; further: nearly all actives have a fitted effect of over 55% in size
Target sequence (P08659 whole entry, looked up): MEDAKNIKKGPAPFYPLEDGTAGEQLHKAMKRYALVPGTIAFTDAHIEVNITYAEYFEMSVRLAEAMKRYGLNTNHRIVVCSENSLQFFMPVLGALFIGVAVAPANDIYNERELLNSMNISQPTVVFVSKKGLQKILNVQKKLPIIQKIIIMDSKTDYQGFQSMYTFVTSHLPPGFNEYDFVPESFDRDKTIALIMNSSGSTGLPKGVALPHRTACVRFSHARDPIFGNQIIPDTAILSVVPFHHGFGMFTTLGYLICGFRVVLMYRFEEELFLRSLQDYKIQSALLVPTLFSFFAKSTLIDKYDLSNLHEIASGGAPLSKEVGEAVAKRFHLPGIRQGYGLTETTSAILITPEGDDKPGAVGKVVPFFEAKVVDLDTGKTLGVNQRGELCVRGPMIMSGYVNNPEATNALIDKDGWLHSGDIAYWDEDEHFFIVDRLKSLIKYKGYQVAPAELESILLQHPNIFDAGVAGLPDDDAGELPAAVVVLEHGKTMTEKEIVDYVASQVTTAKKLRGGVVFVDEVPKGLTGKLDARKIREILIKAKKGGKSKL
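Purified P. pyralis luciferase (10nM final) with 10uM D-luciferin and 10uM ATP (Km levels) in 50mM Tris acetate pH 7.5, 10mM Mg acetate, 0.01% Tween-20, 0.05% BSA; qHTS 6-point titration, ~60 µM downward; luminescence read.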
SMN2 splice up: enhancers of SMN2 splice variant expression; HEK293 SMN2-luciferase splicing reporter, luminescence, 30-36 h; Potency, µM (top dose mostly 46.1 µM), hits mostly activators; hit rate 2.8% among 210,000; further: nearly all actives have a fitted effect of over 55% in size
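HEK293 cells carry an SMN2 […]–luciferase reporter in which exon 7 inclusion puts luciferase in frame. Cells were plated 10-12 h before compound addition, then incubated 30-36 h at 37C. ONE-Glo luminescence was read; sodium butyrate at 4.5 mM final served as control.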
Numbers stand for hits; – = inactive; ? = inconclusive; · = no result shown; [ ] = dose if it differs, or a comment. This is a sample that favours compounds with a hit; in the whole collection about 7.3% have one here. The call rests on the fitted dose curve; in most records, active means well fitted curve in the direction sought with a large enough effect; inconclusive means small, poorly fitted or top-dose-only effect, or another doubt; inactive means no such curve, though single readings can be large; an effect the other way counts as inactive or inconclusive.

SMILES	NPC1 promoter act	Luc counter	Rab9 promoter act	FLuc counter	SMN2 splice up
CCOC(=O)c1c(C)oc2ncnc(N3CCN(c4ccccc4)CC3)c12	·	·	·	–	·
COc1cc(CNCc2ccccn2)ccc1OCc1ccc(Cl)cc1Cl	–	–	–	–	–
COc1ccccc1OCCNC(=O)c1ccc2c(c1)OCCO2	3.2µM	·	2.2µM	?	·
CCOC(=O)c1c(C)oc2nc(C)nc(N3CCN(c4ccccc4F)CC3)c12	·	·	·	–	·
COc1cccc(N2CC(NC(=O)/C=C\c3ccc4c(c3)OCO4)CC2=O)c1 (stereo not given)	·	·	·	–	·
CCc1ccc(-c2nc(SCC(=O)N3CCOCC3)n[nH]2)cc1	–	·	–	17µM	·
COC(=O)Nc1ccc(SCC(=O)c2ccc(Cl)cc2)cc1	–	–	–	–	–
CSc1ncccc1C(=O)OCC(=O)N(C)C	–	–	–	–	–
NC(=O)c1cnn(-c2cccc(Cl)c2)c1N	–	·	–	–	·
COc1ccc(N2CCN(C(=O)c3cc4c(s3)CCCCC4)CC2)cc1	–	·	–	17µM	·
COc1ccc(-c2nc3ccccc3s2)cc1NC(=O)c1ccc(C#N)cc1F	·	·	·	–	–
Cc1ccc2nc(-c3sc4nc(C)ccc4c3N)[nH]c2c1	3.16µM	–	3.16µM	1.2µM	2.24µM
CC(=O)Oc1ccc(C(=O)Cc2ccccn2)c(O)c1	–	–	–	16.9µM	–
Cc1ccc(C(=O)OCC(=O)N2CCc3ccccc32)cc1	?	–	?	6µM	–
COc1ccc(-c2cn3nc(N4CCC(C(=O)Nc5ccc(C)cc5)CC4)sc3n2)cc1	·	·	·	–	·
O=C(N/N=C/c1ccc(Br)s1)c1cccnc1	–	–	–	–	–
O=C(O)c1ccc2c(c1)C(=O)N(CCC1=CCCCC1)C2=O	–	–	–	–	–
Cc1ccc(C)c(N=Cc2c(O)c3ccccc3oc2=O)c1	–	·	–	3µM	·
CC(C)c1ccc(C(=O)Nc2nnc(S(=O)(=O)N3CCOCC3)s2)cc1	–	·	–	17µM	·
COc1cc(/C=N/NS(=O)(=O)c2ccc(C)cc2)ccc1OCc1ccc(C(=O)O)cc1	0.79µM	·	4.5µM	0.024µM	·
COc1ccccc1-c1ccc(Nc2cccc(C(C)=O)c2)nn1	–	–	–	?	–
O=C(/C=C/c1ccc(Br)cc1)c1ccc(NC(=O)c2ccco2)cc1	–	–	–	?	–
CCc1ccc(/C=C2\SC(=S)N(CCCC(=O)Nc3ccc(C(=O)O)cc3)C2=O)cc1	–	·	–	4.8µM	·
O=c1cc(-c2cccc(F)c2)[nH]c2cc(Cl)ccc12	·	–	·	·	·
CCOc1ccc2nc(NS(=O)(=O)Cc3ccccc3)sc2c1	–	–	–	26.9µM	–
SMILES	NPC1 promoter act	Luc counter	Rab9 promoter act	FLuc counter	SMN2 splice up
O=C(NC(=S)Nc1cccnc1)c1cccs1	–	–	–	?	·
Cc1cc(C(=O)CN2C(=O)CCC2=O)c(C)n1Cc1ccccc1	–	–	–	?	–
CCOC(=O)c1c(-c2ccc(OC)cc2)oc2ccc(OCc3ccccc3C)cc12	·	·	·	–	–
COc1ccc2nc(NNC(=O)c3cc(=O)c4ccccc4o3)sc2c1	–	·	–	2.7µM	·
Cc1cccc(C(=O)c2c(N)sc3c2CCC(C)C3)c1 (stereo not given)	?	·	?	21.3µM	·
CN(C)S(=O)(=O)c1ccc(NC(=O)c2ccc(Br)o2)cc1	–	–	–	?	–
O=C(NCCCO)Nc1ccc2nc(-c3ccco3)c(-c3ccco3)nc2c1	–	–	–	11µM	–
COc1ccc(-c2cc(OC(=O)c3ccccc3Cl)c3c(C)oc(C)c3c(=O)c2)cc1OC	·	·	·	–	–
Cc1ccc(C(=O)N2CCc3ccccc32)o1	2.2µM	13µM	1.6µM	9.5µM	7.9µM
COc1ccccc1N1CCN(C(=O)Cn2ncc3ccsc3c2=O)CC1	·	·	·	–	–
O=C(NCc1ccccc1F)C1CCN(c2nn3cc(-c4ccc(F)cc4)nc3s2)CC1	·	·	·	–	·
CCOC(=O)CSCc1cn2cc(Cl)ccc2n1	–	–	–	?	–
COc1cc(SC)ccc1C(=O)NCCOc1ccc(F)cc1	?	–	?	5.4µM	14µM
COC(=O)c1ccccc1NC(=O)NCCc1ccccc1OC	3.5µM	–	4µM	?	13µM
Cc1ccc(C(=O)Nc2cccc(C(=O)NCc3ccccc3)c2)o1	–	–	–	?	–
